Screening data deposited in PubChem BioAssay by National Center for Advancing Translational Sciences (NCATS).
Only some compounds are listed: those with a hit (about 2.1% of all), similar ones and a draw of the others.
Abeta rescue = qHTS for compounds that reverse cellular toxicity of Amyloid beta (A-beta) peptide in yeast: Primary Screen; 410,000 tested, 0.063% active; AID 1347071, 2019; yeast expressing A-beta42, growth rescue, OD600, 48 h; response scale: 0% DMSO, 100% iron-clioquinol control; Potency, µM (series often up to 46.1 µM), most hits filed as activators; further: nearly all actives have a fitted effect of over 55% in size
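Growth rescue measured by 600 nm absorbance after 48 h yeast culture at 30 C with compound. Values normalized between DMSO and an equimolar ferric chloride plus clioquinol control.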
TDP43 rescue = qHTS of TDP-43 Inhibitors; TDP-43 expressing yeast growth rescue, BacTiter-Glo, 24 h; Potency, µM (titrated, usually from 46.1 µM), actives largely listed as activators; 410,000 tested, 1.8% active; further: nearly all actives have a fitted effect of over 50% in size
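In this qHTS, compounds that restore growth of yeast expressing TDP-43 appear as activators. Cells (OD600=0.02, galactose medium, raffinose-pregrown) are incubated with compound 24 hr at 30 deg C and growth is quantified by BacTiter-Glo.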
aSyn yeast inh = qHTS of alpha-syn Inhibitors | 370,000 tested, 0.14% active | AID 652106, 2013 | Potency, µM (titrated, usually from 46.1 µM), hits mostly activators | Yeast expressing alpha-synuclein, growth rescue, BacTiter-Glo, 24 h; further: nearly all actives have a fitted effect of over 65% in size
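Screening used galactose-induced yeast with toxic alpha-synuclein levels, exposed to compound for 24 hr at 30 deg C. Cell growth, read with BacTiter-Glo luminescence, gave the measured signal.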
FUS suppressor = qHTS for Suppressors of FUS Proteinopathy: Primary screen using FUS-linked yeast assay; S. cerevisiae FUS-expressing, growth rescue, OD600, 24 h; AID 1347120, 2019; 390,000 tested, 0.24% active; Potency, µM (titrated, usually from 76.6 µM), actives largely listed as activators; further: nearly all actives have a fitted effect of over 55% in size
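Quantitative HTS measuring growth restoration of FUS-toxic yeast. Galactose-induced cells (OD 0.005) were exposed 24hr at 30C to compounds at several concentrations, then absorbance at 600 nm was recorded.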
Hits are given with their value; i = inactive; ? = inconclusive; nt = not tested or not shown; ! = repeats disagree; [ ] = dose if it differs, or a comment. The call rests on the fitted dose curve; in most records, active means well fitted curve in the direction sought with a large enough effect; inconclusive means small, poorly fitted or top-dose-only effect, or another doubt; inactive means no such curve, though single readings can be large; an effect the other way counts as inactive or inconclusive.

SMILES	Abeta rescue	TDP43 rescue	aSyn yeast inh	FUS suppressor
O=S1(=O)C=CCN1Cc1cn(Cc2ccccc2)nn1	nt	nt	nt	i
COC(=O)C1=C(C)N(c2cc(Cl)cc(Cl)c2)C(=O)C1	i	18µM	i	i
CC(=O)/C(=C/c1ccccc1)C(=O)Nc1ccccc1C	i	2.5µM	?	i
CCn1c(C(=O)NCc2ccc(C)cc2)cc2sc(Cl)cc21	i	i	nt	i
CC1(C(=O)NCc2ccc(C(F)(F)F)cc2)CCN1Cc1ccc(-c2ccccc2)o1 (stereo unspecified)	i	i	16µM	?
Nc1nc(SCc2ccc(F)cc2)ns1	?	13µM	i	i
COc1cccc(-c2csc(N3CCN(C(=O)Nc4ccc(Cl)cc4)CC3)n2)c1	i	11µM	i	i
O=C(/C=C/c1cccs1)NC(=S)NNC(=O)c1ccccc1O	i	i	i	i
Clc1cc(Cl)cc(CNC2CCC23CCCCC3)c1 (stereo unspecified)	nt	nt	nt	i
Clc1ccccc1-c1nc(-c2cccnc2)no1	i	?	i	i
Cc1cccc(C)c1NC(=O)C(c1ccncc1)n1c(=O)c(-c2cc3ccccc3[nH]2)nc2ccccc21 (stereo unspecified)	i	14µM	i	?
COc1ccc(/C=N\NC(=O)CN2CCN(Cc3ccccc3)CC2)cc1OCc1ccccc1	nt	nt	nt	i
O=C(OCc1cccc(Cl)c1)c1cc([N+](=O)[O-])ccc1N1CCOCC1	i	20µM	i	i
CNC(=S)/N=C/NOCc1ccc(Cl)cc1Cl	i	10µM	i	i
CCCCCCCCN1C(=O)[C@H](CC(=O)N2CCSCC2)C[C@@]2(C(=O)OCC)CCCC=C12	i	i	i	?
Nc1ccc2c(c1)C(=NO)c1cc([N+](=O)[O-])ccc1-2	i	11µM	6.3µM	nt
CCOC(=O)CC[C@@H]1CC[C@]2(CCCN(S(=O)(=O)C3CCCCC3)C2)O1	nt	nt	nt	i
O=C(NCCc1csc2nc(-c3ccccc3F)nn12)c1ccccc1C(F)(F)F	i	17.8µM	nt	i
CCc1cccc(C)c1NC(=O)CCCSc1nc2ccccc2s1	i	i	i	i
CN1OC[C@@H]2CN(Cc3cc(Cl)cc(Cl)c3)[C@H](c3cccc(Br)c3)C[C@@H]21	i	35µM	i	i
CCOC(=O)Nc1ccc(Oc2ccccc2)cc1	i	11µM	i	i
CN(C)c1ccc(/C=C2\CCc3ccccc32)cc1	nt	nt	i	nt
O=C(COc1ccc(Cl)cc1)NCCSCc1cccc(Cl)c1	i	15.8µM	i	i
Cc1nc(NC(=O)C(C)(C)C)sc1-c1nc(N)sc1-n1cc(-c2ccccc2)nn1	i	i	i	i
N#Cc1ccc(/C=C2\CC3(OC(=O)c4ccc(Cl)cc4)CCCN2C3)cc1 (stereo unspecified)	nt	nt	nt	i
SMILES	Abeta rescue	TDP43 rescue	aSyn yeast inh	FUS suppressor
CCCCn1cnc2c(SCc3ccccc3F)nc(N)nc21	i	18µM	i	nt
COc1ccc(/C=C2\SC(=O)NC2=S)cc1OC	i	8.91µM	i	i
NC(=O)c1ccc(-n2nnnc2Oc2ccccc2)cc1	i	i	i	i
Cc1ccc(C(=O)NC(=S)/C=C2\N(C)c3ccccc3C2(C)C)cc1	i	i	i	i
CC1(C(=O)Nc2cccc(C#N)c2)CCN1C(=O)C/C=C/c1ccccc1 (stereo unspecified)	i	i	i	?
CC(C)Cn1c(-c2ccc(Br)cc2)c[nH]c1=S	3.2µM	i[0.397 µM]	i	i
CCC(=O)Oc1ccc(-c2nc3ccccc3c(=O)o2)cc1	i	4µM	nt	i
Cc1ccc(-c2ccnc3cc(C)nn23)cc1	i	20µM	i	i
O=C1C=C(c2ccc(CO)cc2)C[C@@H](c2ccc3c(c2)OCO3)C1	i	13µM	i	i
CN(C)[C@@H]1CCN(c2cccc3c2S(=O)(=O)N2CC[C@@H](C2)O3)C1	nt	nt	nt	i
CCOc1ccc(NS(=O)(=O)c2ccc(NS(=O)(=O)c3ccc(SC)cc3)cc2)cc1	i	i	i	28.2µM
COC(=O)c1ccc(NC(=O)c2ccccc2OCC(=O)Nc2ccc(Br)cc2)cc1	nt	nt	i	nt
Cc1cc(Nc2ccc(C(C)C)cc2)n2ncnc2n1	i	11µM	i	i
Cc1ccc(/C(N)=N/OC(=O)c2cccs2)cc1	i	?	i	i
CCOC(=O)N1CCN(C(=O)c2cc(COc3cccc(C(F)(F)F)c3)on2)CC1	i	10µM	i	nt
CCCCc1ccc(NC(=S)NCC2CCCO2)cc1 (stereo unspecified)	13µM	i[0.397 µM]	i	i
CC(C)(C)c1ccc(S(=O)(=O)N2CCCC(C(=O)NCc3ccco3)C2)cc1 (stereo unspecified)	nt	nt	nt	i
COc1ccc(-c2ccc(C(=O)NC3CCCCC3)c3occc23)c(C)c1	i	13µM	i	i
CCCCOc1ccc(C(=O)NCC2(c3ccccc3)CCOCC2)cc1	i	16µM	i	?
O=C(O)/C=C/c1ccc([N+](=O)[O-])o1	i	10µM	i	i
CC[C@H](CCC(=O)N(c1ccccc1)c1ccccc1)C1CC1	nt	nt	nt	i
Cn1c(SCC(=O)NCc2ccco2)nnc1-c1ccc(NC(=O)c2ccccc2)cc1	nt	nt	i	nt
COc1ccc(-c2csc(C(C)(NC(C)=O)c3ccc(OC)cc3)n2)cc1 (stereo unspecified)	i	?	i	i
Cc1cc(C)c(NC(=O)CS)c(Cl)c1	i	i	i	i
O=C(OC12CCCN(C1)/C(=C/c1ccncc1)C2)c1cccc(F)c1 (stereo unspecified)	nt	nt	nt	i
SMILES	Abeta rescue	TDP43 rescue	aSyn yeast inh	FUS suppressor
COc1ccc(C2=CC(=O)C[C@H](c3ccc(Cl)cc3)C2)cn1	i	18µM	i	i
C[C@@H]1COc2cc(F)ccc2S(=O)(=O)N1C	nt	nt	nt	i
S=C(Nc1ccccc1)Nc1cccc(Br)c1	i	i	i	i
COC(=O)[C@]12C[C@H](CC(=O)NCCCCc3ccccc3)C(=O)N(Cc3ccc4c(c3)OCO4)C1=C[C@H](C(C)C)O[C@@H]2C1CC1	nt	nt	nt	8.9µM
Cc1ccc(N(C)C(=O)c2sc3nc4n(c(=O)c3c2C)CCCC4)cc1C	i	16µM	nt	i
CC=Cc1cc(OC)c2c(c1)C(C)C(c1ccc(O)c(OC)c1)O2 (stereo unspecified)	i	35µM	?	?
CC1(C(=O)NCc2ccc(F)c(F)c2)Cc2c(-c3ccccc3)ccnc2O1 (stereo unspecified)	i	35µM	i	i
CC(=O)OC12CCCN(C1)/C(=C/c1cccnc1)C2 (stereo unspecified)	nt	nt	nt	i
Cc1c(Cl)cccc1NC(=O)c1cnc2sc(N3CCOCC3)nn2c1=O	i	i	nt	?
